Compound activity: PubChem BioAssay, National Center for Advancing Translational Sciences (NCATS)
Pf growth 96h = P. falciparum growth inhibition at 96 hour, primary screen for plastid delayed-death inhibitors; P. falciparum luciferase reporter growth, 96 h; Potency, µM (top dose mostly 28.7 µM), inactives show at the top dose activity change, negative = inhibition, actives largely listed as inhibitors; 320,000 tested, 6.9% active; AID 504834; note: potency is the fitted concentration of half-maximal effect; % is set by controls: 0 for no effect and ±100 for the full control effect
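Readout is luminescence from an integrated firefly luciferase in P. falciparum. Red cells, 2% hematocrit and 0.05% parasitemia final, were cultured with compound through two parasite generations (96 hours) at 37 C, 5% CO2.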
Pf growth 48h = P. falciparum growth inhibition at 48 hours (one generation); 310,000 tested, 5.9% active; Potency, µM (highest dose often 28.7 µM), for the others: at the highest dose activity change, negative = inhibition, actives largely listed as inhibitors; AID 504832; P. falciparum luciferase growth in erythrocytes, 48 h; note: potency is the fitted concentration of half-maximal effect; % is set by controls: 0 for no effect and ±100 for the full control effect
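Here the parasites carry a stable luciferase gene and grow inside erythrocytes in Albumax-based RPMI medium with compound for one erythrocytic cycle. Activity is scored as loss of luminescent signal.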
Cycloheximide cs = counter-screen hit for Shiga toxin inhibitors, cycloheximide; 300,000 tested, 12% active; AID 2314; max response, %; cell reporter, cycloheximide protein synthesis inhibition counterscreen; in the data active = max response mostly above about 13%, no sharp cut-off; inactive = mostly below about 14%; note: read at 38.3 µM for the half of the compounds with a filed dose; 0% is about no effect
Shiga inhibitor = inhibitors of Shiga toxin in Vero cells; Vero cells, Shiga toxin protein synthesis inhibition reporter; inhibition, % at 38.7 µM; 290,000 tested, 9.2% active; AID 2315; in the data active = inhibition mostly above about 28%, no sharp cut-off; inactive = mostly below about 43%; note: 0% is about no effect
* marks the source's active call; other numbers are inactive results; [ ] = remark or other dose. Most compounds without a hit are left out; they make up all but 21% or so of the library. Unless noted, calls come from the whole dose curve; as a rule, active = well fitted inhibition curve with a large enough effect; inconclusive = small, poorly fitted or top-dose-only effect, or another doubt; inactive = no such curve, though single readings can be large or run the other way.

Screening CCOC(=O)C1(CCc2ccccc2)CCN(Cc2ccc3c(c2)OCCO3)CC1 returned Pf growth 96h 10.4µM*, Pf growth 48h 1.7%, Cycloheximide cs -4.4 and Shiga inhibitor 12.1.
For CN(C)C(=O)Cn1c(SCC(=O)NCc2ccc3c(c2)OCO3)nc2ccccc21 the results were Pf growth 96h 90.4%, Pf growth 48h 2.4%, Cycloheximide cs -2.2 and Shiga inhibitor -8.2.
`Cc1onc(-c2ccccc2Cl)c1C(=O)NC1CCCCCC1` gave Pf growth 96h -6.4%, Pf growth 48h 0.0%, Cycloheximide cs 11.3 and Shiga inhibitor 5.4.
For Cc1ccc(CNC(=O)C2CCN(C(=O)Nc3ccccc3)CC2)cc1 the results were Pf growth 96h 6.6%, Pf growth 48h 2.8%, Cycloheximide cs 7.8 and Shiga inhibitor 8.8.
For CCSc1nc2c(c(=O)[nH]1)C(c1ccncc1)C(C(=O)OC(C)C)=C(C)N2 (stereo unspecified) the results were Pf growth 96h 10.4µM*, Pf growth 48h inconclusive, Cycloheximide cs -3.5 and Shiga inhibitor -20.6.
`S=C(Nc1ccccc1)Nc1ccc(Cl)cn1` gave Pf growth 96h 27.1%, Pf growth 48h 38.7%, Cycloheximide cs 24.7* and Shiga inhibitor 57.0.
CCn1ccc(C(=O)Nc2ncc(C)s2)n1 was read as Pf growth 96h -14.9%, Pf growth 48h 24.2%, Cycloheximide cs 27.7* and Shiga inhibitor 56.9*.
O=C(Nc1ccccc1)c1ccccc1N=Cc1ccccc1O was read as Pf growth 96h 69.8%, Pf growth 48h 76.8%, Cycloheximide cs 47.2* and Shiga inhibitor active.
`O=C(CCC(=O)Nc1ccccc1)N/N=C/C=C/c1ccccc1` gave Pf growth 96h 31.9%, Pf growth 48h 33.9%, Cycloheximide cs 10.0* and Shiga inhibitor 9.0.
CC1CCCC(C)N1/N=C/C=C/c1ccccc1[N+](=O)[O-] (stereo unspecified) was read as Pf growth 96h 20.0%, Pf growth 48h 0.2%, Cycloheximide cs 38.4* and Shiga inhibitor 69.2*.
Screening CC(/C=C/c1ccccc1F)=N\NC(=O)c1ccccc1 returned Pf growth 96h 0.0%, Pf growth 48h 54.7%, Cycloheximide cs 55.2* and Shiga inhibitor 159.8*.
NC(=O)C1=C[C@H](c2ccc3c(c2)OCO3)C[C@H](OCc2ccc(CO)cc2)O1 was read as Pf growth 96h 76.8%, Pf growth 48h 72.6%, Cycloheximide cs 42.6* and Shiga inhibitor 49.2*.
`O=C1CCC(C(=O)NCc2ccccc2)N1` (stereo unspecified) gave Pf growth 96h -16.1%, Pf growth 48h 3.6%, Cycloheximide cs -1.2 and Shiga inhibitor -8.4.
For O=C(CSc1nccc(=O)[nH]1)NN(c1ccccc1)c1ccccc1 the results were Pf growth 96h 40.9%[1.15 µM], Pf growth 48h 16.6%[1.15 µM], Cycloheximide cs -4.2 and Shiga inhibitor -9.5.
`CCOC(=O)N1CCN(S(=O)(=O)c2ccc(C(=O)NNc3nc4c(C)cccc4s3)cc2)CC1` gave Pf growth 96h inconclusive, Pf growth 48h inconclusive, Cycloheximide cs -2.3 and Shiga inhibitor 6.7.
CC(=O)OCC(=O)[C@@]1(OC(C)=O)[C@@H](C)C[C@H]2[C@@H]3C[C@H](F)C4=CC(=O)C=C[C@]4(C)[C@@]3(F)[C@@H](O)C[C@@]21C was read as Pf growth 96h inconclusive, Pf growth 48h inconclusive, Cycloheximide cs -3.0 and Shiga inhibitor -1.6.
`O=C(CCN1C(=O)C2CC=C(Cl)CC2C1=O)NC1CCCCC1` (stereo unspecified) gave Pf growth 96h 0.0%, Cycloheximide cs 4.4 and Shiga inhibitor 4.6.
`COc1ccc(CN(Cc2cccn2C)S(=O)(=O)c2cccc(C(F)(F)F)c2)cc1` gave Pf growth 96h inconclusive, Pf growth 48h 11.7µM*, Cycloheximide cs 10.3 and Shiga inhibitor 19.7.
Screening CC(C)C(OC(=O)c1cc2c(s1)CCCCC2)C(=O)NC(N)=O (stereo unspecified) returned Pf growth 96h 17.7%, Pf growth 48h 10.3%, Cycloheximide cs -4.1 and Shiga inhibitor -8.0.
Screening Cc1cc(C)n(C(=O)c2ccc(NC(=O)C3COc4ccccc4O3)cc2)n1 (stereo unspecified) returned Pf growth 96h 8.28µM*, Pf growth 48h 29.6%, Cycloheximide cs 17.9 and Shiga inhibitor -4.2.
Screening Cc1ncc([N+](=O)[O-])n1CC(=O)N/N=C/c1ccc(F)cc1 returned Pf growth 96h inconclusive, Pf growth 48h 1.4%, Cycloheximide cs 0.2 and Shiga inhibitor -11.1.
For Clc1cccc(Cl)c1CSc1cc2c(nn1)-c1ccccc1CC2 the results were Pf growth 96h 16.7%, Pf growth 48h -0.3%, Cycloheximide cs -1.6 and Shiga inhibitor -25.8.
For NC(=S)Nc1ccc(F)c(F)c1F the results were Pf growth 96h 35.4%, Pf growth 48h 2.62µM*, Cycloheximide cs -0.8 and Shiga inhibitor -3.7.
Screening CCc1sc(C(=O)NCc2ccco2)cc1C returned Pf growth 96h 15.0%, Pf growth 48h -2.5%, Cycloheximide cs 13.3 and Shiga inhibitor 63.7*.
Screening Cc1cccc(OCCCC(=O)N2CCCCCC2)c1C returned Pf growth 96h inconclusive, Pf growth 48h 13.8%, Cycloheximide cs -1.9 and Shiga inhibitor -3.7.
Screening Cc1ccc(/C=C(\C#N)C(=O)NC(C)c2ccccc2)o1 (stereo unspecified) returned Pf growth 96h inconclusive, Pf growth 48h 36.0%, Cycloheximide cs 3.7 and Shiga inhibitor -8.8.
Screening CN1C(=O)/C(=C/c2cccc(Cl)c2)Sc2ccc(C(=O)NCc3cccnc3)cc21 returned Pf growth 96h inconclusive, Pf growth 48h 9.28µM*, Cycloheximide cs 3.6 and Shiga inhibitor -4.2.
Screening Cc1ccc(NC(=O)COc2cccnc2[N+](=O)[O-])cc1S(=O)(=O)N1CCOCC1 returned Pf growth 96h -20.3%, Pf growth 48h 2.8%, Cycloheximide cs 6.2 and Shiga inhibitor -3.9.
For CC(=O)Nc1ccc(S(=O)(=O)NC2CC3CCC2C3)cc1 (stereo unspecified) the results were Pf growth 96h -1.4%, Pf growth 48h 34.7% and Cycloheximide cs -2.7.
Screening COc1nc(-c2ccccc2)ccc1-c1noc(-c2cccnc2)n1 returned Pf growth 96h -0.2%, Pf growth 48h 0.0%, Cycloheximide cs 8.7* and Shiga inhibitor 3.3.
Cc1ccccc1CNC(=O)Cc1ccccc1[N+](=O)[O-] was read as Pf growth 96h inconclusive, Pf growth 48h 77.3%, Cycloheximide cs 58.4* and Shiga inhibitor 61.9*.
`O=C(N/N=C/c1cc(Br)cs1)c1ccccc1[N+](=O)[O-]` gave Pf growth 96h 60.0%, Pf growth 48h -5.5%, Cycloheximide cs 1.2 and Shiga inhibitor -8.2.
For CCOc1cccc(C(=O)N(Cc2cccc(F)c2)C2CCS(=O)(=O)C2)c1 (stereo unspecified) the results were Pf growth 96h 6.3%, Pf growth 48h -6.6%, Cycloheximide cs -2.8 and Shiga inhibitor -3.1.
Nc1cnc(CNc2ccccc2Cl)cn1 was read as Pf growth 96h 34.8%, Pf growth 48h 50.8%, Cycloheximide cs 14.1 and Shiga inhibitor 32.0*.
CCOC(=O)N1CCN(c2cccc(C)c2C)CC1 was read as Pf growth 96h -16.9%, Pf growth 48h 4.3%, Cycloheximide cs -4.9 and Shiga inhibitor -17.1.
`COc1nc(-c2ccc(C)cc2)ccc1-c1noc(-c2cccnc2)n1` gave Pf growth 96h 11.7µM*, Pf growth 48h 22.7%, Cycloheximide cs -1.7 and Shiga inhibitor 7.6.
`CC1O[C@@H](OCC2O[C@@H](Oc3cc(O)c4c(c3)OC(c3ccc(O)cc3)CC4=O)[C@H](O)[C@@H](O)[C@@H]2O)[C@H](O)[C@H](O)[C@H]1O` (stereo partly specified) gave Pf growth 96h 9.8% and Pf growth 48h 8.2%.
For COCCN(C)Cc1cn(-c2ccc(F)cc2F)nc1-c1ccccc1C the results were Pf growth 96h 39.8%, Pf growth 48h -71.2%, Cycloheximide cs 4.7 and Shiga inhibitor 4.6.
